# Laboratory results from PubChem BioAssay (NCATS).
# Records with an inconclusive call do not appear. A call without a number means that no potency is given here. The source made the active and inactive calls. The call rests on the fitted dose curve; in most records, active means well fitted curve in the direction sought with a large enough effect; inconclusive means small, poorly fitted or top-dose-only effect, or another doubt; inactive means no such curve, though single readings can be large; an effect the other way counts as inactive or inconclusive.
# What was measured:
# [1] = HPAF-II Cancer Cell Toxicity qHTS against the NCATS CANVASS Library (AID 1347346); further: series mostly up to about 38 µM; nearly all actives have a fitted effect of over 55% in size
# In short: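 Luminescence from CellTiter-Glo, added after 72 h compound exposure and a 15 min room-temperature incubation, served as the viability readout. HPAF-II cells (1000/well) received an 11-point concentration series.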
# [2] = OV-SAHO Cancer Cell Toxicity qHTS against the NCATS CANVASS Library (AID 1347348); further: series mostly up to about 38 µM; nearly all actives have a fitted effect of over 55% in size
# In short: (§1)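 1000 cells/well; 4 h settle; 11-pnt titration; 72 h, 37 degrees C, 5% CO2; CellTiter-Glo, 15min RT; luminescence read.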
# [3] = SW1088 Cancer Cell Toxicity qHTS against the NCATS CANVASS Library (AID 1347350); further: series mostly up to about 38 µM; nearly all actives have a fitted effect of over 75% in size
# In short: as §1
# [4] = U-118MG Cancer Cell Toxicity qHTS against the NCATS CANVASS Library (AID 1347351); further: series mostly up to about 38 µM
# In short: as §1
# [5] = COV-362 Cancer Cell Toxicity qHTS against the NCATS CANVASS Library (AID 1347352); further: series mostly up to about 38 µM
# In short: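 Luminescent ATP read-out (CellTiter-Glo, 15min at room temperature) measures survival after cells face an 11-point compound series for 72 hours at 37 degrees C/5% CO2.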
# [6] = SDT Cancer Cell Toxicity qHTS against the NCATS CANVASS Library (AID 1347365);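 further: SDT canine glioma cells 500 per well in 1536 well plates; series mostly up to about 46 µM; nearly all actives have a fitted effect of over 60% in size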
# In short: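 qHTS, SDT dog glioma line, 500 cells/well; cpds 11 pts; 72 hr, 37C, 5% CO2; CellTiterGlo ATP luminescence.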
# [7] = G06 Cancer Cell Toxicity qHTS against the NCATS CANVASS Library (AID 1347368); further: series mostly up to about 46 µM; nearly all actives have a fitted effect of over 60% in size
# In short: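 Dog G06 glioma line, 500 cells/well; cpds pin-transferred, 11-pt; 72 hr, 37C/5% CO2; CellTiterGlo luminescence (ATP) endpoint.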
# [8] = MCF7 Cancer Cell Toxicity qHTS against the NCATS CANVASS Library (AID 1347369)
# In short: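 Cells seeded at 500/well, then compound pinned. Plates incubated 72 hr at 37C, 5% CO2. CellTiterGlo added; luminescence read.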
# [9] = qHTS for ATAD5 Antagonist screened against the NCATS CANVASS Library (AID 1347370);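 further: HEK293T cells carrying an ATAD5 luciferase reporter co-treated with 10 µM 5-fluorouridine; series mostly up to about 46 µM; nearly all actives have a fitted effect of over 65% in size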
# In short: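 HEK293T cells with stably integrated ATAD5-luciferase reporter, 2000/well, 5 h attachment; compounds plus 10 µM 5-fluorouridine, 16 h at 37 °C. Luciferase luminescence read, with CellTiter-Fluor viability read first.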
# [10] = target: Nuclear receptor subfamily 1 group I member 3 (Homo sapiens) (UniProt Q14994); test: qHTS for Constitutive Androstane Receptor (CAR) Antagonist screened against the NCATS CANVASS Library (AID 1347372);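 further: cells stimulated with 50 nM CITCO agonist so inhibition reflects antagonism; luciferase from CYP2B6 promoter reporter driven by hCAR in HepG2 cells; series mostly up to about 46 µM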
# Chain of Nuclear receptor subfamily 1 group I member 3 (Homo sapiens) (Q14994 whole entry, looked up): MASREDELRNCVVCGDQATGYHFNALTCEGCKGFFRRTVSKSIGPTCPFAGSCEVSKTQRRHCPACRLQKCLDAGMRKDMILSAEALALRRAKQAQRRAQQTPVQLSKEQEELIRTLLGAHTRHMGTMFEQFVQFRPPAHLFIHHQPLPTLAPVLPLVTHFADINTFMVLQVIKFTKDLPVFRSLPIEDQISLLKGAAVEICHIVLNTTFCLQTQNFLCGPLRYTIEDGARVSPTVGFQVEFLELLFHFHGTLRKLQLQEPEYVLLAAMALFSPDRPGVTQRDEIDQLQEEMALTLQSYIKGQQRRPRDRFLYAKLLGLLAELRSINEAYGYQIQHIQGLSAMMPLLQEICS
# In short: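 HepG2-CYP2B6-hCAR double-stable cells plated, 4hr attach; cpd pin-transferred; CITCO 50 nM final; 24hr 37C/5% CO2; CellTiter-Fluor 1hr (fluorescence), then ONE-Glo luminescence.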
# [11] = qHTS for Inflammasome Signaling Inhibitors: IL-1-beta AlphaLISA screen against the NCATS CANVASS Library (AID 1347379);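 further: human THP-1 cells primed with LPS then triggered with ATP; secreted IL-1B measured as AlphaLISA emission at 615 nm; lower signal means less IL-1B release which is the wanted effect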
# In short: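 THP-1 cells pretreated 1 hr with compound (up to 57.5 uM final), then stimulated with LPS (250 ng/mL final) and ATP (1.25 mM final). Secreted IL-1B measured by AlphaLISA after 16 hr; glyburide as positive control.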
# [12] = qHTS for Activators of p53 Stress Response Pathway screened against the NCATS CANVASS Library (AID 1347388)
# In short: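 Beta-lactamase reporter driven by p53 response elements in HCT-116 cells, read as the 460 nm/530 nm emission ratio after CCF4 loading, following 16 h of exposure to an 11-point series. Cell viability was measured in the same wells by CellTiter-Glo luminescence.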
# [13] = Secretion counterscreen for inhibitors of the SERCaMP assay screened against the NCATS CANVASS Library (AID 1347390);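 further: light from luciferase secreted into medium read as a measure of general secretion; series mostly up to about 77 µM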
# In short: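 SH-SY5Y-GLuc STOP cells; 4 h attach; cpds 0.001 - 77 uM (qHTS, 11 pts), 20 h 37C/5% CO2; coelenterazine in glow buffer; luminescence, 5 s exposure.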
# [14] = qHTS for activators of Nrf2/ARE signaling pathway screened against the NCATS CANVASS Library (AID 1347391); further: nearly all actives have a fitted effect of over 60% in size; further: potency means the concentration at half of the fitted maximal effect
# In short: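 Plate ARE-bla HepG2 cells at 2000/well and let them settle 5 h. Pin-transfer compounds in DMSO, incubate 16 h at 37C. Load CCF4 for 2 h at room temperature and read blue/green fluorescence.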
# [15] = qHTS for inhibitors of ER calcium dysfunction: SERCaMP assay screened against the NCATS CANVASS Library (AID 1347393);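 further: series mostly up to about 77 µM; lower secreted reporter signal means inhibitor of ER calcium depletion; nearly all actives have a fitted effect of over 40% in size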
# In short: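 Thapsigargin-induced ER calcium depletion drives GLuc-SERCaMP secretion from SH-SY5Y cells; compounds given 16 h beforehand were scored by lowered coelenterazine luminescence after 4 h challenge.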
# [16] = Vero-766 cells viability qHTS against the NCATS CANVASS Library: Counterscreen for Zika virus inhibition assay (AID 1347394); further: series mostly up to about 46 µM; nearly all actives have a fitted effect of over 60% in size
# In short: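 Vero 766, no virus; 1000 cells/well; o/n attach; cpd 11-pt; 72 h, 37C, 5% CO2; CTG luminescence; cell-free media wells = 100% inhibition.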
# [17] = Viability qHTS for inhibitors of the SERCaMP assay screened against the NCATS CANVASS Library (AID 1347400); further: series mostly up to about 92 µM; nearly all actives have a fitted effect of over 70% in size
# In short: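 SH-SY5Y SERCaMP MJH297 cells, 1000/well; 4 h settle, 37C/5% CO2; pin-transferred cpds; 48 h; CellTiter-Glo lum. Pos ctrl bortezomib 0.0001 - 4.6 uM.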
# [18] = qHTS to identify inhibitors of the type 1 interferon - major histocompatibility complex class I in skeletal muscle: primary screen against the NCATS Mechanism Interrogation Plate v5.0 (MIPE) Libary (AID 1347411); further: nearly all actives have a fitted effect of over 65% in size; further: potency means the concentration at half of the fitted maximal effect
# In short: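 Luminescence from HiBiT-tagged endogenous HLA-B*08:01 served as the MHC class I read-out. CRISPR-engineered C25cl48 human myoblasts received 4.0 ng/ml IFN-beta plus compound for 24 hrs, with an 11-point, 1:3 series topping at 46 uM final.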
# [19] = target: Glutathione peroxidase 1 (Homo sapiens) (UniProt P07203); test: Primary qHTS Assay for Inhibitors of Recombinant Selenoprotein Glutathione Peroxidase 1 (GPX1) (AID 1845191); further: nearly all actives have a fitted effect of over 65% in size
# Chain of Glutathione peroxidase 1 (Homo sapiens) (P07203 whole entry, looked up): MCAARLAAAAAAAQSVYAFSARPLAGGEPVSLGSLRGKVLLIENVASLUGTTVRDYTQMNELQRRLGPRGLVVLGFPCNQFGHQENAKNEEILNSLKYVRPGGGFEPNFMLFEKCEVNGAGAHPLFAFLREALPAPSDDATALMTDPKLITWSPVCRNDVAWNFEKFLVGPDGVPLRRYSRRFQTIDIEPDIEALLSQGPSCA
# In short: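 10 nM GPX1 + cpd, 30 min RT; start w/ 1 mM GSH, 0.5 mM cumene hydroperoxide, 0.5 mM NADPH, 100 nM GR, 0.01% BSA; buffer 50 mM Tris-HCl pH 7.5, 2 mM EDTA, 150 mM NaCl; Fl 340/450, 0 & 15 min.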
# [20] = target: Phospholipid hydroperoxide glutathione peroxidase GPX4 (Homo sapiens) (UniProt P36969); test: Primary qHTS Assay for Inhibitors of Recombinant Selenoprotein Glutathione Peroxidase 4 (GPX4) (AID 1845192); further: nearly all actives have a fitted effect of over 65% in size; further: potency means the concentration at half of the fitted maximal effect
# Chain of Phospholipid hydroperoxide glutathione peroxidase GPX4 (Homo sapiens) (P36969 whole entry, looked up): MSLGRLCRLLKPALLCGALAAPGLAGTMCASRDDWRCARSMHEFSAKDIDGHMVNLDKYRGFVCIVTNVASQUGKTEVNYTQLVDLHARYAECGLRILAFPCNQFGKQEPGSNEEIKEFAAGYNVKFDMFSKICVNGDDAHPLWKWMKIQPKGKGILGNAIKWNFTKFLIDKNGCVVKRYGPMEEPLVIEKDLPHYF
# In short: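 NADPH consumption, followed by fluorescence at 340/450 nm between 0 and 15 min, reports GPX4 activity via coupled glutathione reductase (100 nM). Enzyme 200 nM was pre-exposed to compound 30 min; 0.5 mM cumene hydroperoxide and 1 mM GSH served as substrates.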
compound,measurement,setting,value
O[C@H]1C=C[C@@]23CCN(Cc4cc5c(cc42)OCO5)[C@@H]3C1,Potency,[1],inactive
same,Potency,[2],inactive
same,Potency,[3],inactive
same,Potency,[4],inactive
same,Potency,[5],inactive
same,Potency,[6],inactive
same,Potency,[7],inactive
same,Potency,[8],inactive
same,Potency,[9],inactive
same,Potency,[10],inactive
same,Potency,[11],inactive
same,Potency,[12],inactive
same,Potency,[13],inactive
same,Potency,[14],inactive
same,Potency,[15],inactive
same,Potency,[16],inactive
same,Potency,[17],inactive
c1ccc2nc3c(cc2c1)[nH]c1ccccc13,Potency,[1],inactive
same,Potency,[3],inactive
same,Potency,[4],inactive
same,Potency,[5],inactive
same,Potency,[8],inactive
same,Potency,[9],inactive
same,Potency,[10],inactive
same,Potency,[11],inactive
same,Potency,[12],inactive
same,Potency,[13],inactive
same,Potency,[14],16.6 µM (active)
same,Potency,[16],inactive
same,Potency,[17],inactive
CO/C1=C/C(C)=C\[C@@H](C)[C@@H](O)[C@@H](C)C/C(C)=C\C=C/[C@H](OC)[C@@H]([C@@H](C)[C@@H](O)[C@H](C)[C@@]2(O)C[C@@H](O)[C@H](C)[C@@H](C(C)C)O2)OC1=O,Potency,[18],inactive
same,Potency,[19],inactive
same,Potency,[20],inactive
COC[C@H]1OC(=O)c2coc3c2[C@@]1(C)C1=C(C3=O)[C@@H]2CC[C@H](O)[C@@]2(C)C[C@H]1OC(C)=O,Potency,[18],inactive
same,Potency,[19],inactive
same,Potency,[20],inactive
COC(=O)[C@@]12OC[C@]34[C@H]([C@@H](O)[C@@H]1O)[C@@]1(C)CC(=O)C(O)=C(C)[C@@H]1C[C@H]3OC(=O)[C@H](OC(=O)/C=C(\C)C(C)C)[C@@H]24,Potency,[18],0.0658 µM (active)
same,Potency,[19],inactive
same,Potency,[20],inactive
Cn1c(/C=C/CO)c(CO)c2c1C(=O)C=C(N1CC1)C2=O,Potency,[18],inactive
same,Potency,[19],inactive
same,Potency,[20],inactive
C=C[C@H]1CN2CCC1C[C@@H]2[C@@H](O)c1ccnc2ccccc12 (some centres not stated),Potency,[18],inactive
C=C(C)[C@@H]1CCC(C)=C[C@H]1c1c(O)cc(CCCCC)cc1O,Potency,[18],33 µM (active)
same,Potency,[19],inactive
same,Potency,[20],17.8 µM (active)
CC1(C)CC[C@]2(NC(=O)C(C)(F)F)CC[C@]3(C)[C@H](C(=O)C=C4[C@@]5(C)C=C(C#N)C(=O)C(C)(C)[C@@H]5CC[C@]43C)[C@@H]2C1,Potency,[18],1.31 µM (active)
same,Potency,[19],inactive
same,Potency,[20],inactive
CC(N[C@H]1C[C@@H]1c1ccccc1)c1ccc2c(c1)OCCO2 (some centres not stated),Potency,[18],inactive
same,Potency,[19],inactive
COC(=O)[C@]12CCC(C)(C)C[C@H]1[C@H]1C(=O)C=C3[C@@]4(C)C=C(C#N)C(=O)C(C)(C)[C@@H]4CC[C@@]3(C)[C@]1(C)CC2,Potency,[18],1.17 µM (active)
same,Potency,[19],inactive
same,Potency,[20],inactive
C[C@@H](C1CC[C@@]2(O)C3=CC(=O)[C@@H]4C[C@@H](O)[C@@H](O)C[C@]4(C)[C@H]3CC[C@]12C)[C@H](O)CCC(C)(C)O (some centres not stated),Potency,[18],inactive
same,Potency,[19],inactive
same,Potency,[20],inactive
